Screen size: about 400,000 compounds; about 13,000 (3.2%) were called active. Roughly 18% stayed inconclusive and do not appear here. For the sample, actives were picked, then their nearest neighbours and some compounds at random. Values without a mark were called inactive. Calls follow the shape of the dose curve; as a rule, active = well fitted cell-killing curve with a large enough effect; inconclusive = small, poorly fitted or top-dose-only effect, or effect the other way; inactive = flat fitted curve, though single readings scatter.
assay: qHTS assay for MDR1-selective chemotherapeutics: Primary screen using the drug-selected MDR subline cells KB-V1; conditions: KB-V1 MDR cells viability, CellTiter-Glo, 72 h; series mostly up to 46.1 µM; activity change, negative = cytotoxicity: at the top concentration; also: nearly all actives have a fitted effect of over 60% in size
In short: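 Cells of the MDR subline KB-V1 are plated, dosed with compound at multiple concentrations, and incubated 72 h at 37 degrees C; CellTiter-Glo is then added and luminescence read after 10 min.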
% is scaled to controls: 0 for no effect and ±100 for the full control effect; potency is read from the fitted curve at half-maximal effect.

| Structure (SMILES) | activity change, negative = cytotoxicity | Potency |
| --- | --- | --- |
| CCOc1ccccc1NC(=O)Cc1cccs1 | -27.2% | – |
| CCCCCc1c(-c2cccc(Br)c2)ncn1CCc1ccccc1OC | – | 11.6 µM (active) |
| O=C(NCc1ccccc1)C1c2ccccc2OCC(=O)N1C1CC1 (centres undefined) | 10.6% | – |
| CC1CCCN(CC(=O)Nc2cc(Cl)ccc2Oc2ccccc2)C1 (centres undefined) | 2.14% | – |
| CCCCNC(=O)CSc1nc2ccc(NC(=O)CSc3nnc(COc4ccccc4C)n3C)cc2s1 | -28.6% | – |
| Cc1cccc(C)c1NC(=O)C(c1cccc(F)c1)N1CCN(C)CC1 (centres undefined) | -8.73% | – |
| CC(=O)NC(c1cccc(F)c1)c1nc(-c2cccc(F)c2)cs1 (centres undefined) | 2.12% | – |
| CC(C)CCNC(=O)C(C)N(C(=O)Cn1nnc(-c2ccc(F)cc2)n1)C1CCCC1 (centres undefined) | 0.71% | – |
| Cc1ccc(C=O)cc1Cl | -14.5% | – |
| COc1ccc(-c2c(C)cc3oc(=O)cc(-c4ccccc4)c3c2C)cc1F | -36% | – |
| Cc1nc2ccccc2c2oc(C(=O)NCCCN3CCC(C)CC3)cc12 | -3.06% | – |
| O=C(NC1CCCC1)C1c2ccccc2OCC(=O)N1Cc1ccccc1 (centres undefined) | -6.86% | – |
| CCc1nc2c(OCCOc3ccccc3)cccn2c1N(C)C(=O)c1cccs1 | 1.04% | – |
| COc1cc(OC)c(C(=O)Nc2ccc(N(C)C)cc2)cc1OC | -28.8% | – |
| CCOc1cccc2c1N[C@@H](c1ccc(C(=O)O)cc1)[C@H]1CC=C[C@@H]21 | 17.3% | – |
| COC(=O)[C@]12CCCCC=C1N(Cc1ccco1)C(=O)[C@H](CC(=O)NCC1CCCCC1)C2 | 6.39% | – |
| Cc1ccc(NC(=O)COC(=O)CN2CCSC2=O)cc1F | 23.3% | – |
| CC1(C)CC(=O)C2=C(C1)Nc1cc(C(=O)c3ccccc3)ccc1NC2c1ccccn1 (centres undefined) | – | 20.6 µM (active) |
| CCC(=O)N1CCc2cc(Br)c(S(=O)(=O)NCCN3CCCCC3CC)cc21 (centres undefined) | – | 10.3 µM (active) |
| O=C(c1cn2ccccc2n1)N1CCc2c([nH]c3ccccc23)C1c1ccccn1 (centres undefined) | -24.4% | – |
| COc1cc(NC(=O)c2ccccc2NS(=O)(=O)c2ccc(Cl)s2)cc(OC)c1 | – | 10.3 µM (active) |
| Cc1cc(C(=O)CSc2nc(N)cc(=O)[nH]2)c(C)n1Cc1ccco1 | -15.7% | – |

| Structure (SMILES) | activity change, negative = cytotoxicity | Potency |
| --- | --- | --- |
| Cc1cccc(NC(=O)CSc2nc3c(oc4ccccc43)c(=O)n2-c2ccc(F)cc2)c1 | 2.03% | – |
| CC(C)(C)Cc1c(C2CCCCC2)nc2ccc(Br)cn12 | 11% | – |
| O=C(NNS(=O)(=O)c1ccc(Cl)cc1)C1CCN(Cc2ccccc2)CC1 | -3.31% | – |
| C[C@H](NC(=O)[C@@H]1CCCN1C(=O)[C@@H]1CCCN1C(=O)c1ccccc1)c1ccccc1 | 0.427% | – |
| CCOC(=O)C1(C)CCCN(C(=O)c2ccc(F)c(Cl)c2)C1 (centres undefined) | 1.02% | – |
| Cc1ccc(OCCSc2nc3ccc(NC(=O)COc4ccc(C)cc4)cc3s2)cc1 | 19.9% | – |
| Cc1ccc2nc(N3CCN(C(=O)c4ccco4)CC3)sc2c1 | -4.81% | – |
| COc1ccc(C(=O)NC2CC(C)(C)Cc3c2cnn3-c2ccccc2C)o1 (centres undefined) | – | 18.4 µM (active) |
| Cc1cccc(C(=O)OCC(=O)Nc2sc3c(c2C#N)CCC3)c1 | -0.263% | – |
| CN(c1ccccc1)S(=O)(=O)c1cccc(NC(=O)Cc2ccc(Cl)cc2)c1 | – | 5.8 µM (active) |
| CCc1ccccc1N1CN(Cc2ccco2)CNC1=S | -5.41% | – |
| CCCS(=O)(=O)NC(=O)C1(C)CCCN(C(=O)c2cc(C)on2)C1 (centres undefined) | 4.37% | – |
| C=C1C=C(C(F)F)n2ncc(C(=O)NCCc3ccccc3OC)c2N1 | 0% | – |
| NC(=O)Cc1nc2scc(-c3ccc(Cl)cc3)c2c(=O)[nH]1 | 34.2% | – |
| CCN(CC)CCN(C(=O)c1ccc2c(c1)CCCC2)c1nc2c(OC)cccc2s1 | -19.3% | – |
| O=C1NC(c2cc3c(cc2Cl)OCO3)Oc2ccccc21 (centres undefined) | 0.321% | – |
| COc1cc2c(cc1OC)C(Cc1cc(OC)c(OC)cc1[N+](=O)[O-])=NCC2 | – | 9.2 µM (active) |
| CCCC(=O)N1CCC1(C)C(=O)NCc1ccc(SC)cc1 (centres undefined) | -29.3% | – |
| Cc1ccccc1CN1CCN(C(=O)c2cccc(F)c2)CC1 | -5.87% | – |
| O=C(N/N=C\c1ccc(Br)cc1)c1ccc(Cn2cccn2)o1 | – | 11.6 µM (active) |
| CC(C)c1cc(C(=O)NC2CCCCCC2)c2ccccc2n1 | -27.2% | – |
| CCC(C(=O)Nc1cccc(Cl)c1C)n1nc(-c2ccc(C)cc2)ccc1=O (centres undefined) | 0% | – |

| Structure (SMILES) | activity change, negative = cytotoxicity | Potency |
| --- | --- | --- |
| COC(=O)c1sccc1NC(=O)c1csc2c1CCCC2 | – | 14.6 µM (active) |
| Nc1[nH]c(C(=O)c2ccccc2)c(-c2ccncc2)c1C(=O)NCc1cccc2ccccc12 | -26.5% | – |
| Clc1ccccc1CSc1nncn2c1cc1occc12 | -18.7% | – |
| OCCNc1nc(Nc2ccc(Cl)c(Cl)c2)nc2ccccc12 | – | 9.2 µM (active) |
| COc1cc(C(=O)OCCCN2CCOCC2)cc(OC)c1OC | -11.7% | – |
| Cc1cc(C)cc(NC(=O)Cn2nc(N3CCN(c4ccccc4)CC3)ccc2=O)c1 | 0% | – |
| Cc1cccc2cc(CN(Cc3nnnn3Cc3ccccc3)C3CCCC3)c(=O)[nH]c12 | – | 20.6 µM (active) |
| CCOc1ccccc1NC(=O)Cn1c(=O)n(Cc2ccccc2)c(=O)c2c(C)c(C(=O)N(C)C)sc21 | 13.6% | – |
| CCOC(=O)N1CCN(C(=O)c2ccc3c(c2)N(Cc2ccc(C)cc2)CCS3)CC1 | – | 3.26 µM (active) |
| CC1(C(=O)NS(=O)(=O)c2ccccc2)CCN1C(=O)C/C=C/c1ccccc1 (centres undefined) | 1.3% | – |
| CCc1ccc2ncc(C(=O)c3ccccc3)c(N3CCOCC3)c2c1 | -2.87% | – |
| COc1ccccc1CNC(=O)c1ccccc1NC(=O)c1nsc2ccccc12 | -0.717% | – |
| O=C(CN1c2ccccc2S(=O)(=O)c2ccccc21)Nc1cccc(C(F)(F)F)c1 | -7.05% | – |
| Cc1nc2ccccc2c(=O)n1NC(=O)c1ccccc1 | 19.9% | – |
| CCOP(=O)(OCC)C(Nc1cccc(C)c1)c1ccc(F)cc1 (centres undefined) | – | 16.4 µM (active) |
| COc1ccc(NC(=O)c2nc(-n3nc(C)cc3C)ccc2Cl)cc1Cl | -16.4% | – |
| CCN(CC)S(=O)(=O)c1ccc2c(c1)c(=O)c(C(=O)N1CCN(c3cccc(Cl)c3)CC1)cn2C | 21.8% | – |
| COC(=O)c1ccc2nc(-c3ccc(C)cc3)c(Cc3ccc(OC)cc3C)n2c1 | -24.1% | – |
| COCCNc1nc(Nc2ccccc2Cl)c2sc(-c3ccccc3)cc2n1 | 1.9% | – |
| COc1cc(OC)cc(C(=O)N[C@H](C(=O)NNC(=O)c2ccc(Br)cc2)C(C)C)c1 | -1.18% | – |
